The source of these data is PubChem BioAssay (Tox21).

Test [1] can be described thus: qHTS assay for small molecules that induce genotoxicity in human embryonic kidney cells expressing luciferase-tagged ATAD5 (AID 651632). Also: % is scaled to controls: 0 for no effect and ±100 for the full control effect; nearly all actives have a fitted effect of over 15% in size. The settings on record: HEK293T ATAD5-luciferase induction, 16 h; series mostly up to 83.3 µM. In a few lines: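 Reporter cells (HEK293T) express luciferase-tagged ATAD5, a protein that accumulates after DNA damage. Treat 16 hr at 37C/5% CO2, add Amplite, wait 30 min at RT, and read luminescence.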

Test [2] can be described thus: qHTS assay for small molecule agonists of the p53 signaling pathway - cell viability (AID 651633; calls by dose curve; also: nearly all actives have a fitted effect of over 30% in size; also: potency is read from the fitted curve at half-maximal effect). The settings on record: p53RE-bla HCT-116 viability, ATP luminescence, 16 h; series mostly up to 83.3 µM. An outline of the steps:
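p53RE-bla cells, seeded at 4,000 per well and rested 5 h at 37 C/5% CO2, received compounds in DMSO for 16 h at 37 C. CellTiter-Glo was then added, and luminescence was read after 30 min at room temperature to gauge cytotoxicity.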

The nature of test [3]: qHTS assay for small molecules that induce genotoxicity in human embryonic kidney cells expressing luciferase-tagged ATAD5 - cell viability (AID 651634; calls by dose curve; also: nearly all actives have a fitted effect of over 25% in size; also: potency is read from the fitted curve at half-maximal effect). The settings on record: HEK293T ATAD5-luc cells viability, CellTiter-Fluor, 15.5 h; series mostly up to 83.3 µM. In a few lines: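 Seeding of 2,000 HEK293T ATAD5-luciferase cells per well preceded pin-tool compound transfer. Plates sat 15.5 hr at 37C under 5% CO2, then fluorescence was read after 30 min with CellTiter-Fluor.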

Test [4] in a line: qHTS assay for small molecule disruptors of the mitochondrial membrane potential - cell viability (AID 720634; calls by dose curve;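 also: human HepG2 liver cancer cells; % is scaled to controls: 0 for no effect and ±100 for the full control effect; nearly all actives have a fitted effect of over 20% in size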). To be noted: HepG2 viability, ATP luminescence (CellTiter-Glo), 1 h; series mostly up to 83.2 µM. An outline of the steps:
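Measuring cytotoxicity alongside mitochondrial potential, the screen quantified ATP by luminescence in HepG2 cells after 1 hr compound incubation and a 30 min room-temperature CellTiter-Glo step.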

Test [5] in a line: qHTS assay to test for compound auto fluorescence at 535 nm (green) in HepG2 cells (AID 720675). Also: % is scaled to controls: 0 for no effect and ±100 for the full control effect. To be noted: green autofluorescence 485/535 nm, 1 h; series mostly up to 91.3 µM.
Test [6] in a line: qHTS assay to test for compound auto fluorescence at 460 nm (blue) in HEK293 cells (AID 720678). Also: % is scaled to controls: 0 for no effect and ±100 for the full control effect. To be noted: blue autofluorescence 405/460 nm; series mostly up to 91.3 µM. An outline of the steps:
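Triamterene serves as the blue fluorophore standard. Compound signal at 405/460 nm is read in HEK293 wells (2,000 cells, 10% dialyzed FBS) after overnight treatment at 37C.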

A short description of test [7]: qHTS assay to test for compound auto fluorescence at 590 nm (red) in HEK293 cells (AID 720679). Also: % is scaled to controls: 0 for no effect and ±100 for the full control effect. To be noted: red autofluorescence 540/590 nm; series mostly up to 91.3 µM. In a few lines: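 We plated HEK293 cells in 10% dialyzed FBS medium, let them adhere for 4-5 hr, then added 23 nL compound. Overnight at 37C and 5% CO2 preceded fluorescence measurement at 540/590nm.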

Test [8] is described as follows: qHTS assay to test for compound auto fluorescence at 590 nm (red) in HepG2 cells (AID 720674). Also: % is scaled to controls: 0 for no effect and ±100 for the full control effect. To be noted: HepG2 autofluorescence, red 540/590 nm, 1 h; series mostly up to 91.3 µM. In a few lines: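 Compound auto-fluorescence is scored relative to Rose Bengal sodium, measured at 540/590 nm in live HepG2 cultures after 1 hr compound contact (37 C, 5% CO2).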
The nature of test [9]: qHTS assay for small molecule disruptors of the mitochondrial membrane potential (AID 720635). Also: potency is read from the fitted curve at half-maximal effect. To be noted: HepG2 mitochondrial membrane potential, Mito-MPS dye ratio; series mostly up to 83.2 µM. An outline of the steps: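 HepG2 cells (2,000/well) attached overnight at 37C, then took compound for 1 hr at 37C, 5% CO2. Mito-MPS dye was added for 30 min; fluorescence was read at 490/535 nm (monomers) and 540/590 nm (aggregates).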

Values without a mark were called inactive. Inconclusive results are not listed. Calls of active or inactive are those of the source. Unless noted, calls follow the shape of the dose curve; as a rule, active = well fitted curve in the direction sought with a large enough effect in the repeat runs; inconclusive = weak or mixed curves; inactive = no such curve, though single readings can be large; an effect the other way counts as inactive or inconclusive.

Take `CCCCCCCCCCCC(=O)OCC(O)CO` (stereo not given): the Potency result in [1], in test [2], in test [3] and in test [6] was “inactive” throughout. Moreover, the compound was classed as inactive in test [4], in [5] and in test [7].
Regarding `CCC(Cl)CC(Cl)C(Cl)C(Cl)C(Cl)C(C)Cl` (stereo not given), in test [1], the activation is 8.79% [at 17.9 µM]. Also, the activity, negative = cytotoxicity in test [3] is 13% [at 17.9 µM]. Also, the activity change, negative = cytotoxicity in test [4] was -14.9% [at 17.9 µM]. The fluorescence, relative to Rose Bengal in test [8] was 0.266% [at 13.4 µM]. Also, the fluorescence, % of fluorescein control in test [5] is -0.0606% [at 13.4 µM]. In test [6], the fluorescence, % of triamterene is 0.1% [at 13.4 µM]. The fluorescence, % of fluorescent control in [7] was -0.173% [at 13.4 µM].
Consider `O[C@@H](CNC[C@H](O)[C@H]1CCc2cc(F)ccc2O1)[C@@H]1CCc2cc(F)ccc2O1`, for which the Potency entry in test [1], in test [3] and in test [6] was “inactive” each time. For the same compound, the outcome in test [4], in [8], in test [5] and in test [7] was inactive.
As for `COc1cc(NC(C)CCCN)c2ncccc2c1` (stereo not given), the Potency entry in [1] and in test [3] was “inactive” throughout. Besides, the fluorescence, relative to Rose Bengal in test [8] is -0.0926% [at 18.6 µM]. The fluorescence, % of fluorescein control in [5] was -0.0145% [at 18.6 µM]. Also, the fluorescence, % of triamterene in test [6] is 1.22% [at 18.6 µM]. In addition, the fluorescence, % of fluorescent control in test [7] was -0.0138% [at 18.6 µM].
As to `O=C(O)CNC(=O)c1ccccc1I`, the Potency result in test [1], in test [2], in [3] and in [6] was “inactive” each time. Besides, the call in test [4], in [5] and in [7] was inactive.
As to `Cc1ccccc1S(N)(=O)=O`, the Potency entry in [2], in test [3] and in [6] was “inactive” throughout. Also, the compound was classed as inactive in test [4], in test [8], in test [5] and in [7].
For the compound `CC1=CC[C@@H]2C[C@H]1C2(C)C`, the activation in [1] is -0.905% [at 17.9 µM]. In addition, the activity change, negative = cytotoxicity in test [2] was 5.84% [at 17.9 µM]. Further, the activity, negative = cytotoxicity in [3] was -7.96% [at 17.9 µM]. Also, the fluorescence, relative to Rose Bengal in test [8] is -0.0358% [at 18.6 µM]. Further, in test [5], the fluorescence, % of fluorescein control is 0.0991% [at 18.6 µM]. Moreover, the fluorescence, % of triamterene in [6] was -0.0033% [at 18.6 µM]. Further, the fluorescence, % of fluorescent control in test [7] was -0.712% [at 18.6 µM].
In the case of `O=C1CC[C@@H](C(=O)O)N1`, the Potency result in test [1], in test [2], in test [3] and in [6] was “inactive” in each case. Further, the call in test [5] and in [7] was inactive.
Consider `CC(C)OC(=O)c1ccccc1C(=O)OC(C)C`, for which the Potency result in test [1], in test [2], in test [3] and in test [6] was “inactive” in each case. Moreover, the compound was classed as inactive in test [4], in [5] and in [7].
On to `CC(CN(CCN(CC(C)OCCO)CC(C)OCCO)CC(C)OCCO)OCCO` (stereo not given), for which the Potency entry in test [1], in test [2] and in test [6] was “inactive” in each case. In addition, the outcome in test [4], in test [5] and in test [7] was inactive.
Take `O=C(O)c1cc(Cl)cc(Cl)c1O`: the Potency result in test [1], in [2], in test [3] and in test [6] was “inactive” in each case. Besides, the compound was called inactive in test [4], in test [5] and in test [7].
Take `O=C1OC(=O)c2c(Br)c(Br)c(Br)c(Br)c21`: the Potency entry in [2], in [3] and in [6] was “inactive” in each case. The result in test [4], in [8], in test [5] and in test [7] was inactive.
Regarding `CC(C)COC(=O)c1ccc(O)cc1`, the Potency result in [1], in test [2], in test [3] and in test [6] was “inactive” throughout. In test [9], the Potency is 12.2 µM (active). Besides, the result in test [8], in test [5] and in test [7] was inactive.
Turning to `COc1cc(OC)c2ccc(=O)oc2c1`, the Potency result in test [1], in [2] and in test [3] was “inactive” in each case. The result in test [4], in test [8], in test [5] and in test [7] was inactive.
With `CCN(CC)C(=O)/C(C#N)=C/c1cc(O)c(O)c([N+](=O)[O-])c1`, the Potency entry in test [2] and in test [6] was “inactive” throughout. The Potency in [3] is 26.6 µM (active). Moreover, the compound was classed as inactive in test [8], in test [5] and in test [7].
Turning to `CO[C@@H]1[C@@H](OC)[C@H](C)[C@@](O)(CC(=O)O)O[C@H]1[C@H](C)[C@H]1O[C@@]2(CC[C@@](C)([C@H]3CC[C@@](C)([C@@H]4O[C@@H]([C@H]5O[C@](C)(O)[C@H](C)C[C@@H]5C)C[C@@H]4OC4C[C@H](OC)[C@@H](OC)[C@H](C)O4)O3)O2)C[C@H](O)[C@H]1C` (stereo not given in full), the Potency result in [1], in [2] and in [6] was “inactive” each time. Moreover, in [3], the Potency was 1.19 µM (active). Further, the result in test [4], in test [5] and in [7] was inactive.
Consider `C=CCOC(=O)COCCC(C)C`, for which the Potency entry in test [1], in test [3] and in test [6] was “inactive” in each case. Moreover, the outcome in test [4], in test [8], in [5] and in test [7] was inactive.
In the case of `CC(C)(C)C(O)/C=C/c1ccc2c(c1)OCO2` (stereo not given), the Potency result in test [1], in test [2], in test [3] and in test [6] was “inactive” in each case. The result in test [4], in test [5] and in test [7] was inactive.
For `CCN(Cc1cccc(S(=O)(=O)O)c1)c1ccc(C(=C2C=CC(=[N+](CC)Cc3cccc(S(=O)(=O)O)c3)C=C2)c2ccc(O)cc2S(=O)(=O)[O-])cc1`, the Potency result in [1] and in [6] was “inactive” each time. In addition, the Potency in test [3] was 33.1 µM (active). Also, the compound was classed as inactive in test [8], in test [5] and in [7].
Regarding `Oc1ccc2c(c1)Cc1ccccc1-2`, the Potency entry in [3] and in [6] was “inactive” each time. The Potency in test [9] was 27.3 µM (active). Further, the result in [8], in [5] and in [7] was inactive.
`CC(=O)OCC1=C(C(=O)O)N2C(=O)[C@@H](NC(=O)CSc3ccncc3)[C@H]2SC1`: the Potency result in test [1], in [2], in test [3] and in test [6] was “inactive” throughout. In addition, the outcome in test [4], in [5] and in test [7] was inactive.
Turning to `COc1ccc(/C=C/C(=O)c2ccc(OC)cc2OC)cc1`, the Potency entry in [1], in [2] and in [6] was “inactive” in each case. Moreover, the compound was classed as inactive in [4], in [8], in test [5] and in test [7].
On to `O=C(O)CO`, for which the Potency result in test [1], in [2], in test [3] and in test [6] was “inactive” in each case. For the same compound, the compound was called inactive in test [4], in [5] and in test [7].
For the compound `COC(C)(C)OC`, the Potency entry in test [1], in test [2], in [3] and in test [6] was “inactive” throughout. Further, the call in [4], in test [5] and in test [7] was inactive.
`CN1CCCN(C(c2ccccc2)c2ccc(Cl)cc2)CC1` (stereo not given): the Potency result in [1], in [3] and in [6] was “inactive” in each case. Besides, the compound was called inactive in [4], in test [8], in [5] and in test [7].
Regarding `CCN(CC)CCOc1ccccc1C(=O)CCc1ccccc1`, the Potency entry in test [1], in test [2], in test [3] and in test [6] was “inactive” throughout. The outcome in test [4], in test [5] and in test [7] was inactive.
For the compound `O=C(/C=C/c1ccc([N+](=O)[O-])cc1)c1ccccc1`, the values for the Potency in [2] and in [9] were 68.7 µM (active) and 30.7 µM (active), respectively. Also, the Potency entry in [3] and in test [6] was “inactive” each time. Moreover, the compound was called inactive in [4], in [8], in [5] and in test [7].
